Compound activity from PubChem.
In the library only some 2.8% were active in any assay of this set; here they are far more common.
NSD2 HMT inh – NSD2 (human) methyltransferase inhibition. O96028. NSD2 peptide methylation, AlphaScreen, 120 min. inhibition, % at 12.5 µM. 310,000 tested, 0.54% active. AID 743445; in the data active = inhibition above about 50%
Target sequence (O96028 whole entry, looked up): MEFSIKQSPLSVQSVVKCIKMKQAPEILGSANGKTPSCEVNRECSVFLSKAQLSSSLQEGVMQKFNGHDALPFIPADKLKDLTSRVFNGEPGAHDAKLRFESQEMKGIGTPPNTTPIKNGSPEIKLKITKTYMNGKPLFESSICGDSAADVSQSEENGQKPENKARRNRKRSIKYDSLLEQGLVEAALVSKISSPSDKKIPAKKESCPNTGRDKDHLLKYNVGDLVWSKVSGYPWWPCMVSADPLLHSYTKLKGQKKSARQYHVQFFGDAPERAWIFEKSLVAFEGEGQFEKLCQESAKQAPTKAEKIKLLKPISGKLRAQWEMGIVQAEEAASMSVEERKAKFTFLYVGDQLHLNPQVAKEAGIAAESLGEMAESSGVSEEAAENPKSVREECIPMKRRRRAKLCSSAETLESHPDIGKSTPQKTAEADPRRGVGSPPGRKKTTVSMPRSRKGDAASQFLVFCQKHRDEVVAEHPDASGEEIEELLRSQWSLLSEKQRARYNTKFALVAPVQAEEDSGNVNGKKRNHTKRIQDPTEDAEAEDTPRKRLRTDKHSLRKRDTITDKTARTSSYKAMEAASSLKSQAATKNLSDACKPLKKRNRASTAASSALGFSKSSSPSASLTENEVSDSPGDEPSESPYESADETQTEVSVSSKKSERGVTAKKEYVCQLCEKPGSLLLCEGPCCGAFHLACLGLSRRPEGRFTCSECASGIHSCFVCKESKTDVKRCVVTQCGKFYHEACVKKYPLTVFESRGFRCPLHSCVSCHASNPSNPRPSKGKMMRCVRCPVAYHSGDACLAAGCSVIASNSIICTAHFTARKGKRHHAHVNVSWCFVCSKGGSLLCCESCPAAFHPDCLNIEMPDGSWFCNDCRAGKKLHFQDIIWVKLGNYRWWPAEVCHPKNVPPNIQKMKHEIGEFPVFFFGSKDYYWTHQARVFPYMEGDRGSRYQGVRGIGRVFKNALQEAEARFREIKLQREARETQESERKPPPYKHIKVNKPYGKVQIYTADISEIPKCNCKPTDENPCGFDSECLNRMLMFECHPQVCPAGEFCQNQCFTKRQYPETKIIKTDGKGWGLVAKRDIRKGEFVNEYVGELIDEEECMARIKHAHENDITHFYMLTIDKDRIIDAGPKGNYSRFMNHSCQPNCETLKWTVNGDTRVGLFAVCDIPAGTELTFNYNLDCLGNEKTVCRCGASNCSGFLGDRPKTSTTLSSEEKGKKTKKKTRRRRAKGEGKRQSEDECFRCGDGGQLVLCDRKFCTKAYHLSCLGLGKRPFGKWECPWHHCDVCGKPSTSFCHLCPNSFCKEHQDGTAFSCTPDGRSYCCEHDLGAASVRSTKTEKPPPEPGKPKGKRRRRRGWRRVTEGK
PAX8 reporter – inhibitors of PAX8 transcriptional activity in RMG-I cells; RMG-I TPO-luciferase reporter, SteadyGlo, 24 h; inhibition, % at 12.6 µM; 360,000 tested, 1.2% active; AID 652154;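 active = mean replicate inhibition at least 60% with every replicate also reaching 60%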;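 note: luciferase light reporting Pax8 driven TPO promoter activity; plate controls were median of neutral control wells for no effect and mitoxantrone controls for full effect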
Env fusion inh – HIV envelope-mediated fusion inhibition; HeLa-JRFL Env/CEM21 cell fusion, luciferase; inhibition, % at 12.3 µM; 360,000 tested, 1.1% active;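 active = mean replicate inhibition score of at least 50 and every replicate individually at or above 50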;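 note: 0% = plate neutral controls and 100% = maraviroc near 300 nM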
LMP1 NFkB inh – inhibitors of Epstein-Barr LMP1-induced NF-kappaB reporter; LMP1-induced NF-kappaB luciferase reporter cells, luminescence; inhibition, % at 12.5 µM; 350,000 tested, 0.69% active; AID 504558; in the data active = inhibition above about 41%;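 note: 0% = neutral control wells and 100% = reference inhibitor control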
N-glyco inh – N-linked glycosylation inhibition; D54 ERlucT glycosylation luciferase reporter, 24 h; percent of 100 nM tunicamycin response; reporter increase, % at 12.5 µM; 360,000 tested, 0.23% active;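 active = mean luciferase reporter signal, scaled so untreated is 0 and the glycosylation-blocking control 100, at or above a set limit in every replicate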;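 note: luciferase carries N-glycosylation sites so blocking glycosylation raises the light; 0% = median of neutral control wells and 100% = median of 100 nM tunicamycin wells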
Shn3 3UTR inh – reduces Shn3 3'UTR luciferase signal in osteoblasts; Clone20 osteoblast Shn3 3'UTR firefly luciferase, 24 h; inhibition, % at 12.5 µM; 360,000 tested, 0.52% active;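 active = mean inhibition of at least 75% with every replicate also reaching 75%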;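 note: 0% = median of neutral control wells and 100% = pilot-screen positive control compound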
An asterisk follows results filed as active; ! = not active in a repeat; [ ] = remark or other dose.

What do the screens show for `CCOc1cc(NC(=O)CCl)c(OCC)cc1NC(=O)CCl`?
NSD2 HMT inh: 0; PAX8 reporter: 76*; Env fusion inh: 19; LMP1 NFkB inh: -17; N-glyco inh: 18; Shn3 3UTR inh: 1

Results for COc1cc(C=C2CCCC(=Cc3ccc(OCC4CO4)c(OC)c3)C2=O)ccc1OCC1CO1 (stereo not drawn) ?
NSD2 HMT inh: 0; PAX8 reporter: 30; Env fusion inh: -55; LMP1 NFkB inh: 49*; N-glyco inh: -7; Shn3 3UTR inh: 54

Results for C=CCn1c(O)c(C2=c3ccccc3=NC2=O)c2ccccc21 ?
NSD2 HMT inh: 15; PAX8 reporter: -18; Env fusion inh: -28; LMP1 NFkB inh: 40; N-glyco inh: 10; Shn3 3UTR inh: 71

Results for C[C@@H]1CCCCO[C@@H](CN(C)CC2CCCCC2)[C@@H](C)CN([C@@H](C)CO)C(=O)c2cc(NS(=O)(=O)c3cccs3)ccc2O1 ?
PAX8 reporter: -4; Env fusion inh: -34[16.7 µM]

How did CCOC(=O)N1C2CCC(C2)N1C(=O)OCC do in these assays?
NSD2 HMT inh: -2; PAX8 reporter: -25; Env fusion inh: 8; LMP1 NFkB inh: -9; N-glyco inh: 2; Shn3 3UTR inh: 93*

Results for CCS(=O)(=O)Nc1ccc2c(c1)C(=O)N(C)[C@H]1CC[C@H](CC(=O)NCCOC)O[C@@H]1CO2 ?
PAX8 reporter: -6; Env fusion inh: 6[16.7 µM]

Results for C[C@@H]1CN([C@H](C)CO)C(=O)c2cc(NC(=O)Nc3ccc(C(F)(F)F)cc3)ccc2O[C@@H](C)CCCCO[C@H]1CN(C)S(=O)(=O)c1cccs1 ?
PAX8 reporter: 71*; Env fusion inh: 20[16.7 µM]

What do the screens show for `Cc1nnc(NC(=O)CN2CCN(Cc3ccccc3Cl)CC2)s1`?
NSD2 HMT inh: 3; PAX8 reporter: 17; Env fusion inh: -323; LMP1 NFkB inh: 6; N-glyco inh: -1; Shn3 3UTR inh: 12

What do the screens show for `COc1ccc(NC(=O)N(C)C[C@@H]2OCCCC[C@H](C)Oc3ccc(NC(=O)NC4CCCCC4)cc3C(=O)N([C@@H](C)CO)C[C@@H]2C)cc1`?
PAX8 reporter: 16; Env fusion inh: -40[16.7 µM]

How did C[C@H]1CCCCO[C@@H](CN(C)C(=O)C2CCCCC2)[C@@H](C)CN([C@@H](C)CO)C(=O)c2cc(NC(=O)Nc3ccccc3)ccc2O1 do in these assays?
PAX8 reporter: 28; Env fusion inh: 64*[16.7 µM]

What do the screens show for `COc1ccc(-c2ccc(C3[C@@H]4CN(C(=O)Nc5cccc(F)c5)C[C@H]3N4)cc2)cc1` (stereo partly drawn)?
PAX8 reporter: 100*!

Results for CCOC(=O)c1cnc(-n2nc(C)cc2C)nc1Nc1ccc(O)cc1 ?
PAX8 reporter: 6; Env fusion inh: 23; LMP1 NFkB inh: 56*; N-glyco inh: -8; Shn3 3UTR inh: 75

What do the screens show for `Nc1nc(Cl)nc2c1ncn2C1CC(O)C(CO)O1` (stereo not drawn)?
PAX8 reporter: 33; Env fusion inh: 16; LMP1 NFkB inh: 24; N-glyco inh: -1; Shn3 3UTR inh: 90*

Results for CCCC(=O)Nc1ccc2c(c1)C(=O)N(C)[C@H]1CC[C@H](CC(=O)NC3CCCC3)O[C@@H]1CO2 ?
PAX8 reporter: -12; Env fusion inh: 10[16.7 µM]

What do the screens show for `Cc1cc(OCC(=O)NC(C)C)cc(C)c1Br`?
NSD2 HMT inh: -1; PAX8 reporter: 65*; LMP1 NFkB inh: -6; N-glyco inh: 0; Shn3 3UTR inh: 2

How did CCOC(=O)c1c(CN(C)C)n(C)c2c(O)c(N=NC(N)=O)c3ccc(Br)cc3c12 do in these assays?
NSD2 HMT inh: 50; PAX8 reporter: 32; Env fusion inh: 14; LMP1 NFkB inh: -8; N-glyco inh: 28*; Shn3 3UTR inh: -3

How did CCc1cc(-c2nnn(-c3cc(C(C)C)ccc3C)c2CC)ccc1-c1cn(CCc2c[nH]c3ccccc23)nn1 do in these assays?
PAX8 reporter: 49; Env fusion inh: 84*; LMP1 NFkB inh: -7; N-glyco inh: -3; Shn3 3UTR inh: 32

How did CN(C)CC(=O)N[C@@H]1C=C[C@@H](CC(=O)NCc2ccccc2F)O[C@H]1CO do in these assays?
PAX8 reporter: -7; Env fusion inh: 1[16.7 µM]

Results for CCOC(=O)N1CCN(S(=O)(=O)c2ccc(C(=O)NNc3nc4c(C)cc(C)cc4s3)cc2)CC1 ?
PAX8 reporter: 52; Env fusion inh: -86; N-glyco inh: -4; Shn3 3UTR inh: 9

What do the screens show for `C[C@@H]1CN([C@H](C)CO)C(=O)CCCn2cc(nn2)CO[C@@H]1CN(C)Cc1ccc(Cl)c(Cl)c1`?
PAX8 reporter: 13

How did COc1ccc(CCN2C(=O)CSC2=S)cc1OC do in these assays?
NSD2 HMT inh: 0; PAX8 reporter: 90*; Env fusion inh: -1; LMP1 NFkB inh: 26; N-glyco inh: -2; Shn3 3UTR inh: 0

What do the screens show for `COc1ccc(-c2ccc3c(c2)[C@H]2[C@H](CCN2S(=O)(=O)c2ccc(OC)cc2)[C@@H](CO)N3C)cc1`?
PAX8 reporter: 79*

How did CC(C)N=c1scc(-c2cccs2)n1/N=C/c1ccc(O)c(O)c1O do in these assays?
NSD2 HMT inh: 11; PAX8 reporter: -5; Env fusion inh: -30; LMP1 NFkB inh: -22; N-glyco inh: 8; Shn3 3UTR inh: 88*

What do the screens show for `Cc1ccc(NC(=O)Nc2ccc3c(c2)C(=O)N(C)[C@@H]2CC[C@H](CC(=O)NCC(F)(F)F)O[C@@H]2CO3)cc1`?
PAX8 reporter: -14; Env fusion inh: 9[16.7 µM]

Results for CCN1CCS/C1=C/C=C/C1=[N+](CC)CCS1 ?
NSD2 HMT inh: 11; LMP1 NFkB inh: 28; N-glyco inh: 8; Shn3 3UTR inh: 75

Results for COc1ccc(C(NC(=O)c2cccnc2)c2cc(Cl)c3cccnc3c2O)cc1OC (stereo not drawn) ?
NSD2 HMT inh: 0; LMP1 NFkB inh: 35; N-glyco inh: -10; Shn3 3UTR inh: 93*

What do the screens show for `COc1ccc2c(c1)c(C(C)=O)c(C)n2-c1ccccc1`?
NSD2 HMT inh: 4; LMP1 NFkB inh: 6; N-glyco inh: -7; Shn3 3UTR inh: 7

Results for COc1ccc(NC(=O)Nc2ccc3c(c2)C(=O)N([C@H](C)CO)C[C@H](C)[C@H](CN(C)S(=O)(=O)c2ccc(F)cc2)OCCCC[C@H](C)O3)cc1 ?
PAX8 reporter: 16; Env fusion inh: 34[16.7 µM]

Results for O=c1oc(-c2ccccc2F)nc2scc(-c3ccccc3)c12 ?
NSD2 HMT inh: -3; PAX8 reporter: -7; Env fusion inh: 64*; N-glyco inh: 1; Shn3 3UTR inh: -82

What do the screens show for `Cc1ccc(CCc2nnc(SCC(=O)Nc3cccc(Cl)c3)n2-c2ccccc2)o1`?
NSD2 HMT inh: -1; PAX8 reporter: 91*; LMP1 NFkB inh: 3; N-glyco inh: -5; Shn3 3UTR inh: 18

Results for C[C@@H]1CN([C@H](C)CO)C(=O)c2cc(-c3ccc(F)cc3)cnc2O[C@H]1CN(C)C(=O)Cc1ccccc1 ?
Env fusion inh: 6[16.7 µM]
